# Laboratory results published in the OligoGym collection.
# Biological target: IL16
# Test: pooled miR-30 sensor sort-seq; sequence = guide strand
# Details: shRNA
# Also: reference of the scale not given here.
row,Sequence,sensor-assay potency score (higher = more potent)
1,TTCATGAAGAATATCCTCCTAC,0.448
2,TGATTCACCATTGAGCTCCAGA,-0.0119
3,ATCTTCTCCAGTGTCACCGTGC,-0.369

# Biological target: IL18RAP
# Test: as above
# Details: shRNA
row,Sequence,sensor-assay potency score (higher = more potent)
1,TTGTTTTCTAAAACATCAGGAA,-0.521
2,TTGGACATCAGATAGGTCGTTA,0.111
3,TCATCTTGACACAACAGGCTAC,0.09
4,TTGTAGTTCAAAGATACTGGGT,-0.0545
5,TTCTGTTCTACTGAGTCCTTTC,-0.716
6,TTTCTGTTCTACTGAGTCCTTT,-0.456
7,TTTGAATTTCCTATCAGCCTGA,0.608
8,TCTCACTTGAACAACAGCTCTG,0.299
9,TTTCAGTGTTTGATCATCCAAG,-0.42
10,TTAACTTCTAAAATCATCTTGA,1
11,ATAAACTTCATCCACTACGATT,-1.45
12,TATTTTCTGATTCTGCTCGGAC,-0.239

# Biological target: IL32
# Test: as above
# Details: shRNA
row,Sequence,sensor-assay potency score (higher = more potent)
1,TTTGAAGTCGTCCTCCAGCTCT,-0.749
2,TGCGGGATCCTCAACATCCGGG,-0.63
3,TAAAATCTTTCTATGGCCTGGT,0.537
4,TTTTATCATAAAATCTTTCTAT,-0.484
5,ATAAAATCTTTCTATGGCCTGG,-0.133
6,TGAAGTCGTCCTCCAGCTCTGC,-1.04
7,TTTATCATAAAATCTTTCTATG,-1.15
8,TAGAGGAGTGAGCTCTGGGTGC,-1.21
9,TAGGACTGGAAAGAGGACATGA,0.275
10,TAGGACTTGTCACAAAAGCTCT,-1.15
11,TTGCGGGATCCTCAACATCCGG,-1.68
12,TTTTTCAAGTAGAGGAGTGAGC,-0.743

# Biological target: IL5
# Test: as above
# Details: shRNA
row,Sequence,sensor-assay potency score (higher = more potent)
1,TTTTATGTACAGGAACAGGAAT,-1.18
2,TTCTTTATTAAGGACAAGTTTT,-1.48
3,TCTTTCACCAATGCACTTGTGG,-0.0823
4,TTGAATAGTCTTTCCACAGTAC,0.569
5,TACAGGAACAGGAATCCTCAGA,-0.449
6,TACACCAAGAAACTCTTGCAGG,-0.92
7,TTACTCTCCGTCTTTCTTCTCC,0.308
8,TATTTCTTTATTAAGGACAAGT,-0.457
9,TTCTTCAGTGCACAGTTGGTGA,-1.09
10,TTTTGAATAGTCTTTCCACAGT,-0.99
11,TTTGACTCTCCAGTGTGCCTAT,-0.108
12,TTGCACAGTTTGACTCTCCAGT,-0.479
